20 molecules from PubChem BioAssay (NCI) can be followed below.

Assay [1] is described as follows: NCI Yeast Anticancer Drug Screen. Data for the rad50 strain (AID 155).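 Also: 0% = growth of vehicle-only cultures of the same strain.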 The conditions noted are these: S. cerevisiae rad50 strain growth inhibition; at 50.0 µM; stronger effect = higher value. Summed up:
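Vehicle-treated cultures provide the reference for the growth inhibition reported for compound-exposed, repair-deficient yeast.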

The nature of assay [2]: NCI Yeast Anticancer Drug Screen. Data for the mec2-1 strain (AID 157). Conditions: S. cerevisiae mec2-1 strain, at 50.0 µM, stronger effect = higher value. Summed up:
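mec2-1 yeast strain, carrying an alteration in DNA damage repair or cell cycle control, was exposed to compounds; growth inhibition was measured relative to vehicle-treated controls.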

The nature of assay [3]: NCI Yeast Anticancer Drug Screen. Data for the sgs1 mgt1 strain (AID 161).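 Also: 0% = growth of cultures given vehicle only.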 The conditions noted are these: S. cerevisiae sgs1 mgt1 strain, at 50.0 µM, stronger effect = higher value. Summed up:
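Percent growth inhibition was derived by comparing compound-exposed mutant yeast with vehicle-exposed cultures. The strain carries alterations in DNA damage repair.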

A short description of assay [4]: NCI Yeast Anticancer Drug Screen. Data for the cln2 rad14 strain (AID 165).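 Also: 0% = growth equal to vehicle treated cultures.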 The conditions noted are these: S. cerevisiae cln2 rad14 strain, at 50.0 µM, stronger effect = higher value. The gist of the method:
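Yeast carrying cln2 and rad14 alterations (cell cycle control and DNA damage repair) were exposed to compounds. Growth inhibition was measured against vehicle-treated controls.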

Assay [5] is described as follows: NCI Yeast Anticancer Drug Screen. Data for the bub3 strain (AID 167). The conditions noted are these: S. cerevisiae bub3 mutant strain, at 50.0 µM, stronger effect = higher value. Summed up: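 Mutant yeast screening strain plus compound; vehicle-treated cultures serve as the 0% inhibition reference.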
Assay [6] in a line: NCI Yeast Anticancer Drug Screen. Data for the mlh1 rad18 strain (AID 175). Conditions: S. cerevisiae mlh1 rad18 strain growth inhibition; at 50.0 µM; stronger effect = higher value. The gist of the method: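 Growth inhibition of the yeast strain was measured after compound exposure and expressed relative to vehicle-treated controls. The strain carries defined defects in DNA damage repair.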

The panel holds about 79,000 compounds, 15% with a hit somewhere; the sample as a whole holds those more often. Values without a mark were called inactive. The source made the active and inactive calls. Rule as the data show it: active = growth inhibition above about 70%; inactive = the rest.

Consider `N#CC1C(=O)NC(=O)C(C#N)C12CCCC2` (stereo not given), for which the growth inhibition in assay [1] was -3.65%; in assay [2], -9.2%; in assay [3], 5.25%; in assay [4] it was -22.2%; in assay [5], 10.9%; in assay [6], 10.7%.

For the molecule `O=[N+]([O-])c1cc(F)ccc1-c1ccc(F)cc1`, the growth inhibition is 2.35% in assay [1]; -4.85% in assay [2]; 0.7% in assay [3]; -20.7% in assay [4]; 2.8% in assay [5]; 20.4% in assay [6].

`OCc1ccc(F)cc1CO`: the growth inhibition in assay [1] was -12.4%; in assay [2], -2.35%; in assay [3], -2.85%; in assay [4], -17.1%; in assay [5], -11.2%; in assay [6], 11.9%.

`Nc1ncnc2nc(SC3OC(CO)C(O)C(O)C3O)[nH]c12` (stereo not given): the growth inhibition in assay [1] was 10.2%; in assay [2], -9.65%; in assay [3], 9.9%; in assay [4] it was -9%; in assay [5], 12.8%; in assay [6] it was 2.85%.

As to `CSC1=NNC(c2ccccc2)=C(c2ccccc2)S1`, the growth inhibition in assay [1] was -1.55%; in assay [2] it was 4.2%; in assay [3] it was 52%; in assay [4], -31.8%; in assay [5], 59.7%; in assay [6], 0.45%.

For the molecule `CC(C)(C)C(=O)CC(=O)C(C)(C)C`, the growth inhibition in assay [1] is -3.9%; in assay [2], -9.5%; in assay [3], 2.25%; in assay [4], -57.4%; in assay [5], -2.8%; in assay [6] it was -15.8%.

For the molecule `CCCCCC(CSCC)C(=O)/C=C/c1ccccc1` (stereo not given), the growth inhibition in assay [1] was 8.3%; in assay [2], 1.4%; in assay [3], -7%; in assay [4], -1.55%; in assay [5] it was 18.6%; in assay [6], 5.6%.

With `O=C(NC(=S)Nc1ccc(S(=O)(=O)c2ccc(NC(=S)NC(=O)c3ccccc3)cc2)cc1)c1ccccc1`, the growth inhibition was -28.5% in assay [1]; -32.6% in assay [2]; -7.8% in assay [3]; 8.75% in assay [4]; -32.1% in assay [5]; -12.6% in assay [6].

As for `ClC(c1ccccc1)c1cccc2ccccc12` (stereo not given), the growth inhibition was 30.6% in assay [1]; -2.45% in assay [2]; 7.7% in assay [3]; 21.5% in assay [4]; 11.8% in assay [5]; 41.6% in assay [6].

On to `COc1cc(/C=N/NC(=O)Cc2cccc3ccccc23)ccc1O`, for which the growth inhibition was 21.1% in assay [1]; 9.5% in assay [2]; 3.05% in assay [3]; -5.3% in assay [4]; 39.4% in assay [5]; 8.8% in assay [6].

Regarding `c1ccc(CNc2cnccn2)cc1`, the growth inhibition in assay [1] is -20.5%; in assay [2] it was 10.7%; in assay [3], -7.75%; in assay [4], -22.1%; in assay [5] it was -3.7%; in assay [6], -4.95%.

With `CN(C)c1ccc(/C=c2\[nH]c(=O)/c(=C\c3ccc(N(C)C)cc3)[nH]c2=O)cc1`, the growth inhibition in assay [1] is 4.3%; in assay [2], 4.6%; in assay [3], 12.2%; in assay [4] it was 14.6%; in assay [5], -8.55%; in assay [6], 16.2%.

As for `O=c1oc2ccc([N+](=O)[O-])cc2cc1-c1csc(-c2ccccc2)n1`, the growth inhibition in assay [1] is 3%; in assay [2] it was -9.35%; in assay [3], -7.05%; in assay [4], 7.45%; in assay [5], -26.3%; in assay [6] it was -48.8%.

For `CCOC(=O)C1(Cc2ccccc2)Cc2ccccc2C1=O` (stereo not given), the growth inhibition is 7.75% in assay [1]; 29.9% in assay [2]; 79% (active) in assay [3]; 62.1% in assay [4]; 73.7% (active) in assay [5]; 63.5% in assay [6].

As for `N=C1N=Nc2nc(C(C(=O)c3ccc(O)cc3O)c3nc4n(c3O)C(=N)N=N4)c(O)n21` (stereo not given), the growth inhibition is 2.35% in assay [1]; -4.3% in assay [2]; 7.15% in assay [3]; -24% in assay [4]; -15.3% in assay [5]; -2.4% in assay [6].

In the case of `CC1(C)COC(c2ccc(C(C)(C)C)cc2C(O)(c2cc(C(C)(C)C)ccc2C2=NC(C)(C)CO2)c2cc(C(C)(C)C)ccc2C2=NC(C)(C)CO2)=N1`, the growth inhibition in assay [1] was -8.8%; in assay [2], -4.2%; in assay [3], 7%; in assay [4], -5.5%; in assay [5], 28.6%; in assay [6], -1.1%.

`C=C(C)CCC[C@@H](C)C1CCC2(C)[C@@H]3CCC4C(C)(C)[C@@H](O)CC[C@@]45C[C@@]35CC[C@]12C` (stereo not given in full): the growth inhibition was 31.1% in assay [1]; 0.45% in assay [2]; 25.4% in assay [3]; 0.5% in assay [4]; 18% in assay [5]; 23.1% in assay [6].

As to `COc1ccc(CC2=c3cc(OC)c(OC)cc3=CCN2)cc1OC`, the growth inhibition is 12.1% in assay [1]; 4.5% in assay [2]; 9.7% in assay [3]; 12.2% in assay [4]; -2.85% in assay [5]; -5.75% in assay [6].

In the case of `CN1CCC(C(=O)NNc2ccccc2)CC1`, the growth inhibition is -12.1% in assay [1]; -13.2% in assay [2]; -3.75% in assay [3]; 7.3% in assay [4]; 0.1% in assay [5]; 4.7% in assay [6].

Consider `CC(C)CCC(C)c1ccncc1` (stereo not given), for which the growth inhibition in assay [1] is 11.7%; in assay [2] it was 0.4%; in assay [3] it was -7.05%; in assay [4] it was -6.5%; in assay [5], 3.35%; in assay [6], 0.45%.
